# From PubChem BioAssay (Tox21)
# Records with an inconclusive call do not appear. Entries that show only a call come without a potency. A number with no mark means an inactive call. Calls of active or inactive are those of the source. Unless noted, calls come from the whole dose curve.
# Key:
# [1] = target: Peroxisome proliferator-activated receptor delta (Homo sapiens) (UniProt Q03181); experiment: qHTS assay to identify small molecule agonists of the peroxisome proliferator-activated receptor delta (PPARd) signaling pathway (AID 743212)
# Peroxisome proliferator-activated receptor delta (Homo sapiens), sequence (Q03181 whole entry, looked up): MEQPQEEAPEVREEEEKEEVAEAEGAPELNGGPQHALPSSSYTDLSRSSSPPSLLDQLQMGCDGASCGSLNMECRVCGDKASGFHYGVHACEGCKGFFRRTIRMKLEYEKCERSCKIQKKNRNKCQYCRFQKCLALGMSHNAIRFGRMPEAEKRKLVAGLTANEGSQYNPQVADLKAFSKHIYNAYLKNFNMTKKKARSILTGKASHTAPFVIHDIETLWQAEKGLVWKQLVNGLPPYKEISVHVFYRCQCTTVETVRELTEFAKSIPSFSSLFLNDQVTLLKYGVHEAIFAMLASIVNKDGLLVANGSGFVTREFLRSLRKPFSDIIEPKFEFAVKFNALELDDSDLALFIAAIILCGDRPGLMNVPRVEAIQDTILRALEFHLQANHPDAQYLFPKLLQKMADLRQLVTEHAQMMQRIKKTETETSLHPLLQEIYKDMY
# In short: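 A PPARd-bla HEK293H line with beta-lactamase under an Upstream Activator Sequence is treated with compounds at 37 C. Substrate loading for 2 h at room temperature precedes the fluorescence measurement.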
# [2] = qHTS assay to identify small molecule antagonists of the peroxisome proliferator-activated receptor delta (PPARd) signaling pathway - cell viability counter screen (AID 743213; active = well fitted curve in the direction sought with a large enough effect in the repeat runs; an effect the other way counts as inactive or inconclusive; note: nearly all actives have a fitted effect of over 50% in size)
# In short: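 Luminescence from CellTiter-Glo, added after the bla read and incubated 30 min at room temperature, gives viability of HEK293H PPARd-bla cells exposed to compounds for 17 h at 37 C with 300 nM L165041.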
# [3] = target: Peroxisome proliferator-activated receptor delta (Homo sapiens) (UniProt Q03181); experiment: qHTS assay to identify small molecule antagonists of the peroxisome proliferator-activated receptor delta (PPARd) signaling pathway (AID 743215; active = well fitted inhibition curve with a large enough effect in the signal ratio in the repeat runs, not every such curve was filed as active; the % refers to the signal ratio;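 note: cells stimulated with agonist L165041 at 300 nM final during compound exposure; series mostly up to about 62 µM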)
# In short: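 PPARd-bla HEK293H cells (UAS-bla reporter) preincubated 5 h, then given compound plus 300 nM final L165041 agonist for 17 h at 37 C. Beta-lactamase activity read by LiveBLAzer B/G FRET substrate fluorescence after 2 h at room temperature.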
# [4] = target: Bile acid receptor (Homo sapiens) (UniProt Q96RI1); experiment: qHTS assay to identify small molecule antagonists of the farnesoid-X-receptor (FXR) signaling pathway (AID 743217; active = well fitted inhibition curve with a large enough effect in the signal ratio in the repeat runs, not every such curve was filed as active; the % refers to the signal ratio)
# Bile acid receptor (Homo sapiens), sequence (Q96RI1 whole entry, looked up): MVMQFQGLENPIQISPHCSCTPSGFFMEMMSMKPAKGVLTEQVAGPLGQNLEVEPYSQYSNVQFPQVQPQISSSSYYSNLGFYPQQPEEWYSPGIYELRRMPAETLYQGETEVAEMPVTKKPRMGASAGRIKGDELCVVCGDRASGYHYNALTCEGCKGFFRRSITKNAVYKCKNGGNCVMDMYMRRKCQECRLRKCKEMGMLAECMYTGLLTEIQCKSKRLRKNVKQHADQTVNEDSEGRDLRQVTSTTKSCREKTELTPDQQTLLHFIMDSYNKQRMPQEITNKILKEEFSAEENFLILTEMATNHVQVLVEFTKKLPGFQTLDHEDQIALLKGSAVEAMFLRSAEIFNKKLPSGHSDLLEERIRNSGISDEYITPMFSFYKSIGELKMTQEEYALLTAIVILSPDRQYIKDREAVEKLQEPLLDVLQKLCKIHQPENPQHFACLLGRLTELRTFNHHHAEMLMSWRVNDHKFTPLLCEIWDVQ
# In short: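 FXR-UAS-bla HEK 293T cells (beta-lactamase reporter) given compound plus chenodeoxycholic acid (50 uM final), 16 h at 37C. LiveBLAzer B/G FRET substrate added for 2 h at room temperature; fluorescence read.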
# [5] = qHTS assay to identify small molecule agonists of the farnesoid-X-receptor (FXR) signaling pathway - cell viability counter screen (AID 743218; active = well fitted curve in the direction sought with a large enough effect in the repeat runs; an effect the other way counts as inactive or inconclusive; note: nearly all actives have a fitted effect of over 45% in size)
# In short: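 FXR-UAS-bla HEK 293T cells exposed to compounds for 16 h at 37C. Cytotoxicity read in the same wells by CellTiter-Glo luminescence after 30 min at room temperature, following the beta-lactamase FRET read.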
# [6] = target: Bile acid receptor (Homo sapiens) (UniProt Q96RI1); experiment: qHTS assay to identify small molecule agonists of the farnesoid-X-receptor (FXR) signaling pathway (AID 743220; active = well fitted activation curve with a large enough effect in the signal ratio in the repeat runs, not every such curve was filed as active; the % refers to the signal ratio)
# In short: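 Beta-lactamase reporter under UAS control in GeneBLAzer FXR HEK 293T cells (5000/well) measured with LiveBLAzer FRET substrate after 2 h at room temperature. Compound exposure lasted 16 h at 37C.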
# [7] = qHTS assay to identify small molecule antagonists of the farnesoid-X-receptor (FXR) signaling pathway - cell viability counter screen (AID 743221; active = well fitted cell-killing curve with a large enough effect in the repeat runs, not every such curve was filed as active; note: nearly all actives have a fitted effect of over 50% in size)
# In short: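 Cytotoxicity counter screen run in the FXR-bla reporter wells: HEK 293T cells exposed to compound with 50 uM (final) chenodeoxycholic acid for 16 h, 37 C, then viability measured by CellTiter-Glo luminescence after 30 min, room temperature.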
# [8] = target: Vitamin D3 receptor (Homo sapiens) (UniProt P11473); experiment: qHTS assay to identify small molecule agonists of the vitamin D receptor (VDR) signaling pathway (AID 743222)
# Vitamin D3 receptor (Homo sapiens), sequence (P11473 whole entry, looked up): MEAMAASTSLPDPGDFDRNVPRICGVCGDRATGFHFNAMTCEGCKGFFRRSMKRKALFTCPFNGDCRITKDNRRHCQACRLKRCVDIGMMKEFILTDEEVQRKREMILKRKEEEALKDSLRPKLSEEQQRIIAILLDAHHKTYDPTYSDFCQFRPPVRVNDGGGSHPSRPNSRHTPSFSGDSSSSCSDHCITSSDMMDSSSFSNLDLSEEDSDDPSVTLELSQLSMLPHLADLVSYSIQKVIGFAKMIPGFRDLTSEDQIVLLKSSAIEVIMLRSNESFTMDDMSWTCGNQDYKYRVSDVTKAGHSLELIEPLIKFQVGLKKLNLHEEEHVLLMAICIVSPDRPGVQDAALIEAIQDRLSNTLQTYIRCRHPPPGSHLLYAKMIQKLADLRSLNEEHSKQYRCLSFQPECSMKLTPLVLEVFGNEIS
# In short: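 VDR-bla cells plated 4 h at 37 C, then exposed to compounds for 16 h at 37 C. Beta-lactamase reporter activity measured by fluorescence after 2 h room-temperature loading with LiveBLAzer B/G FRET substrate.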
# [9] = qHTS assay to identify small molecule agonists of the vitamin D receptor (VDR) signaling pathway - cell viability counter screen (AID 743224; active = well fitted curve in the direction sought with a large enough effect in the repeat runs; an effect the other way counts as inactive or inconclusive; note: nearly all actives have a fitted effect of over 50% in size; note: potency is the fitted concentration of half-maximal effect)
# In short: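 VDR-bla cells, 4 h after plating, exposed to compounds for 16 h at 37C; viability then read in the same wells as CellTiter-Glo luminescence after 30 min at room temperature, following the bla FRET read.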
# [10] = qHTS assay to identify small molecule antagonists of the vitamin D receptor (VDR) signaling pathway - cell viability counter screen (AID 743225; active = well fitted curve in the direction sought with a large enough effect in the repeat runs; an effect the other way counts as inactive or inconclusive; note: nearly all actives have a fitted effect of over 50% in size)
# In short: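 Cytotoxicity counter screen read by CellTiter-Glo luminescence (30 min, room temperature) in the same wells as the VDR-bla antagonist readout. HEK 293T VDR-UAS-bla cells had 16 h at 37C with compound and 3 nM (final) 1-alpha,25-dihydroxyvitamin D3, then 2 h with FRET substrate.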
# [11] = qHTS assay to identify small molecule agonists of the NFkB signaling pathway (AID 1159509; active = well fitted curve in the direction sought with a large enough effect in the signal ratio in the repeat runs, not every such curve was filed as active; the % refers to the signal ratio; note: series mostly up to about 61 µM)
# In short: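 ME-180 NFkB-bla, 2,000 cells/well, overnight plating; cpd pinned in DMSO, 5 h 37 C; B/G FRET substrate 1.5 h RT; ex 405, em 460/530 nm.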
# [12] = qHTS assay to identify small molecule agonists of the NFkB signaling pathway - cell viability counter screen (AID 1159515); note: series mostly up to about 61 µM; nearly all actives have a fitted effect of over 55% in size
# In short: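 NFkB-bla ME-180 cells, 2,000/well, plated overnight at 37 C; compound added for 5 hr at 37 C. Viability read in the same wells as the bla reporter, by CellTiter-Glo luminescence after 30 min at room temperature.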
# [13] = qHTS assay to identify small molecule agonists of the endoplasmic reticulum stress response signaling pathway (AID 1159516; active = well fitted activation curve with a large enough effect in the signal ratio in the repeat runs, not every such curve was filed as active; the % refers to the signal ratio)
# In short: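 CellSensor ESRE-bla HeLa cells, 1,500 per well, plated overnight, then exposed to compounds for 5 hr at 37 C. Beta-lactamase reporter read with LiveBLAzer B/G FRET substrate after 2 hr at room temperature, 405 nm excitation, 460 and 530 nm emission.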
# [14] = qHTS assay to identify small molecule agonists of the endoplasmic reticulum stress response signaling pathway - cell viability counter screen (AID 1159517)
# In short: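 CellTiter-Glo was added to wells already read for beta-lactamase FRET, and luminescence was recorded 30 min later. Cells: ESRE-bla HeLa, 1,500 per well, compound exposure 5 hr at 37 C.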
# [15] = qHTS assay to identify small molecule antagonists of the retinoid-related orphan receptor gamma (ROR-gamma) signaling pathway - cell viability counter screen (AID 1159520; active = well fitted curve in the direction sought with a large enough effect in the repeat runs; an effect the other way counts as inactive or inconclusive; note: nearly all actives have a fitted effect of over 50% in size)
# In short: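 Tet-on ROR gamma CHO cells (1,000/well) were plated 4 hr, given compounds in DMSO for 2 hr at 37 C, then induced with 1 uM final doxycycline for 16 hr. Viability was read as ATP by CellTiter-Glo luminescence after 30 min.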
# [16] = qHTS assay to identify small molecule agonists of the AP-1 signaling pathway - cell viability counter screen (AID 1159525); note: nearly all actives have a fitted effect of over 55% in size
# In short: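 ME-180 AP-1-bla, 2500 cells/well, Opti-MEM + 0.5% dialyzed FBS; overnight 37 °C; cpd 15-pt titration, 5 h 37 °C; CellTiter-Glo 30 min RT; luminescence read; normalised to TOAB and DMSO controls.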
# [17] = qHTS assay to identify small molecule agonists of the AP-1 signaling pathway (AID 1159526)
# [18] = qHTS assay to identify small molecule agonists of the peroxisome proliferator-activated receptor delta (PPARd) signaling pathway - cell viability counter screen (AID 743211; active = well fitted curve in the direction sought with a large enough effect in the repeat runs; an effect the other way counts as inactive or inconclusive; note: nearly all actives have a fitted effect of over 55% in size)
# In short: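 Viability was measured as CellTiter-Glo luminescence (30 min, room temperature) in the same wells as the beta-lactamase readout. GeneBLAzer PPARd UAS-bla HEK293H cells received compound after 5 h plating and were incubated 17 h at 37 C.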
# [19] = target: Vitamin D3 receptor (Homo sapiens) (UniProt P11473); experiment: qHTS assay to identify small molecule antagonists of the vitamin D receptor (VDR) signaling pathway (AID 743223; active = well fitted inhibition curve with a large enough effect in the signal ratio in the repeat runs, not every such curve was filed as active; the % refers to the signal ratio)
# In short: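 Antagonist mode: compound added to VDR-bla cells alongside agonist 1alpha,25-dihydroxyvitamin D3 (3 nM final), incubation 16 h at 37C. Read-out is LiveBLAzer FRET fluorescence, 2 h at room temperature.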
# [20] = target: Nuclear receptor ROR-gamma (Homo sapiens) (UniProt P51449); experiment: qHTS assay to identify small molecule antagonists of the retinoid-related orphan receptor gamma (ROR-gamma) signaling pathway (AID 1159521; active = well fitted curve in the direction sought with a large enough effect in the repeat runs; an effect the other way counts as inactive or inconclusive)
# In short: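 Antagonist read-out: drop in luminescence (ONE-Glo) from an RORE-LUC reporter in CHO cells with doxycycline-inducible ROR-gamma; 2 hr compound pretreatment, 1 uM doxycycline, 16 hr incubation at 37 C.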
Structure (SMILES),outcome [1],outcome [2],outcome [3],Potency [4],Potency [5],outcome [6],outcome [7],outcome [8],Potency [9],outcome [10],outcome [11],outcome [12],outcome [13],Potency [14],Potency [15],Potency [16],outcome [17],Potency [18],outcome [19],Potency [20]
Nc1ccccc1Cl,inactive,inactive,inactive,inactive,inactive,inactive,inactive,inactive,inactive,inactive,inactive,inactive,inactive,inactive,inactive,inactive,inactive,,,
C[N+](C)=CCl,,inactive,,,inactive,,inactive,inactive,,inactive,inactive,inactive,inactive,inactive,inactive,inactive,inactive,inactive,inactive,
c1ccc(N2CCNCC2)cc1,,inactive,,inactive,inactive,inactive,inactive,inactive,inactive,inactive,inactive,inactive,inactive,inactive,inactive,inactive,inactive,inactive,inactive,
COC(=O)c1ccccc1S(=O)(=O)NC(=O)N(C)c1nc(C)nc(OC)n1,inactive,inactive,inactive,inactive,,inactive,inactive,,inactive,inactive,inactive,inactive,inactive,inactive,inactive,inactive,inactive,inactive,,
COC(=O)COc1ccc(Cl)cc1Cl,inactive,inactive,inactive,,inactive,,,inactive,inactive,inactive,inactive,inactive,inactive,inactive,inactive,,inactive,,inactive,inactive
C=CC1CC=CCC1 (stereo unspecified),inactive,inactive,inactive,inactive,inactive,inactive,inactive,inactive,inactive,,inactive,inactive,inactive,inactive,inactive,inactive,inactive,inactive,,
Cc1cnc[nH]1,inactive,inactive,inactive,inactive,inactive,inactive,inactive,inactive,inactive,inactive,inactive,inactive,inactive,inactive,inactive,inactive,inactive,,,
CC(C(O)c1ccccc1)N(C)C/C=C/c1ccccc1 (stereo unspecified),,inactive,,,,,inactive,inactive,inactive,,inactive,inactive,inactive,inactive,inactive,inactive,,,inactive,inactive
CSc1ccc(C(=O)C(C)(C)N2CCOCC2)cc1,inactive,inactive,inactive,inactive,inactive,inactive,inactive,inactive,inactive,inactive,inactive,inactive,inactive,inactive,inactive,inactive,inactive,inactive,inactive,
CN(N=O)C(N)=O,,inactive,,inactive,inactive,inactive,inactive,inactive,inactive,inactive,inactive,inactive,inactive,inactive,inactive,inactive,,,inactive,inactive
Cc1ncc(CNC(=O)N(CCCl)N=O)c(N)n1,inactive,inactive,,inactive,,,inactive,,inactive,inactive,inactive,inactive,inactive,inactive,inactive,inactive,inactive,inactive,,
CC(C)[N+](=O)[O-],inactive,inactive,inactive,inactive,inactive,inactive,inactive,inactive,inactive,inactive,inactive,inactive,inactive,inactive,inactive,inactive,inactive,inactive,inactive,
CCOC(=O)/C=C(C)/C=C/C[C@@H](C)CCCC(C)C,inactive,,,inactive,inactive,inactive,inactive,,34.7 µM (active),inactive,inactive,inactive,inactive,inactive,inactive,inactive,inactive,,,
Clc1cccc(N2CCNCC2)c1,inactive,inactive,,inactive,inactive,inactive,inactive,inactive,,inactive,inactive,inactive,inactive,inactive,,inactive,inactive,inactive,,
C[C@]1(O)CC[C@H]2[C@@H]3CCC4=CC(=O)CC[C@]4(C)[C@@]3(F)[C@@H](O)C[C@@]21C,inactive,inactive,,inactive,,inactive,inactive,,inactive,inactive,inactive,inactive,inactive,inactive,,inactive,inactive,,,inactive
COc1cc(OC)nc(Oc2cccc(Oc3nc(OC)cc(OC)n3)c2C(=O)O)n1,inactive,,inactive,,inactive,inactive,inactive,,,,inactive,inactive,inactive,inactive,,inactive,inactive,inactive,inactive,inactive
O=C1CN2CCOC2(c2ccccc2Cl)c2cc(Cl)ccc2N1 (stereo unspecified),inactive,inactive,inactive,,inactive,inactive,inactive,inactive,inactive,inactive,inactive,inactive,inactive,inactive,,inactive,,,inactive,inactive
